This passage reports growth inhibition results from PubChem BioAssay (NCI).

The test in a line: NCI Yeast Anticancer Drug Screen. Data for the rad52 strain (AID 147).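 Further: 0% = growth of vehicle-treated control cultures.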 As to conditions: S. cerevisiae rad52 mutant growth inhibition, active compounds read high. As for the experimental part:
Growth inhibition of yeast strains with defined genetic alterations is measured as a screen for potential anti-cancer activity. Selected strains with alterations in DNA damage repair or cell cycle control were exposed to compounds and growth inhibition was measured relative to vehicle treated controls. The strain used in this assay is rad52

The panel holds about 79,000 compounds, 15% with a hit somewhere; the sample as a whole holds those more often. A number with no mark means an inactive call. Calls of active or inactive are those of the source. No stated cut-off is given here; in the data, active means growth inhibition above about 70%; inactive means the rest.

`O=[N+]([O-])c1ccc(S(=O)(=O)Cc2ccccc2)c([N+](=O)[O-])c1`: the growth inhibition is, setting by setting: (at 1.2 µM) 6%; (at 3.7 µM) 17%; (at 11.0 µM) 47%; (at 33.0 µM) 89% (active); (at 100.0 µM) 99% (active).
`CC12CCC(CC(=O)/C1=C(/Br)I)C2(C)C` (stereo not given): the growth inhibition (at 1.2 µM) is 2%; the growth inhibition (at 3.7 µM) is 3%; the growth inhibition (at 11.0 µM) is 5%; the growth inhibition (at 33.0 µM) was 13%; the growth inhibition (at 100.0 µM) is 3%.
For the compound `CC(=O)/C(=C\c1ccc(Cl)c(Cl)c1)C(=O)C(C)CN(C)C` (stereo not given), the growth inhibition was 19% (at 1.2 µM); 21% (at 3.7 µM); 33% (at 11.0 µM); 52% (at 33.0 µM); 91% (active) (at 100.0 µM).
`O=[N+]([O-])c1ccc2[nH]c3c(-c4ccccc4)nccc3c2c1`: the growth inhibition (at 1.2 µM) was -1%; the growth inhibition (at 3.7 µM) is 8%; the growth inhibition (at 11.0 µM) was 96% (active); the growth inhibition (at 33.0 µM) was 97% (active); the growth inhibition (at 100.0 µM) was 97% (active).
`NC(N)=NC(N)=Nc1ccccc1` (tested in a mixture with another compound): the growth inhibition was -3% (at 1.2 µM); -5% (at 3.7 µM); -7% (at 11.0 µM); 2% (at 33.0 µM); 48% (at 100.0 µM).
In the same order, the values of `CCOC(=O)/C(=C/c1cccc(Cl)c1)N(CC)CC` are 10%, 13%, 12%, 49% and 96% (active).
With `COc1cc(OC)c(CSCC(NC(=O)OCC2c3ccccc3-c3ccccc32)C(=O)O)c(OC)c1` (stereo not given), the growth inhibition (at 1.2 µM) is 0%; the growth inhibition (at 3.7 µM) is 5%; the growth inhibition (at 11.0 µM) is 48%; the growth inhibition (at 33.0 µM) is 97% (active); the growth inhibition (at 100.0 µM) was 98% (active).
Turning to `O=C(c1ccccc1)[C@H]1Nc2ccc(Cl)cc2[C@H]2OCCC[C@@H]12`, the growth inhibition (at 1.2 µM) is -16%; the growth inhibition (at 3.7 µM) was -40%; the growth inhibition (at 11.0 µM) is -19%; the growth inhibition (at 33.0 µM) is 22%; the growth inhibition (at 100.0 µM) was 86% (active).
